# Measurements taken from PubChem BioAssay AID2315 (National Center for Advancing Translational Sciences (NCATS), 2010).
# The campaign covered roughly 290,000 compounds. About 27,000 (9.3%) were called active. Only a selection was taken, and actives are over-represented in it overall. A number with no mark means an inactive call. Cut-off read from the data, not from the text of the source: active = inhibition mostly above about 28% (no sharp cut-off); inactive = mostly below about 43%.
# Assay: A qHTS for Small Molecule Inhibitors of Shiga Toxin; note: 0% is about no effect
# Details: Vero cells, Shiga toxin protein synthesis inhibition reporter; at 38.7 µM, stronger effect = higher value
row,Structure (SMILES),inhibition
1,COc1ccc(Nc2ncc(F)c(N3CCOCC3)n2)cc1,68.5% (active)
2,CCC(=O)Nc1ccc(C(=O)NNC(=O)c2ccc(Cl)cc2)cc1,21.7%
3,Cc1ccc2nc(-c3ccc(NC(=O)c4cccnc4)cc3)oc2c1,142% (active)
4,CCOC(=O)c1ccccc1NC(=O)CSc1nc2ccccc2c(=O)[nH]1,-5.65%
5,Cc1nnc(N/N=C/c2cccs2)[nH]c1=O,3.51%
6,CCNC(=O)c1cnn(-c2ccccc2)c1-c1ccccc1,-0.867%
7,CCc1nnc(NS(=O)(=O)c2ccc(NC(=S)NC(=O)c3cccs3)cc2)s1,-15.7%
8,CCOc1ccc(C(C(=O)NCCOC)N(CCOC)C(=O)CCC(=O)Nc2ccccn2)cc1 (centres undefined),-13.1%
9,CCOC(=O)N/N=C/c1cn(Cc2ccccc2Cl)c2ccccc12,20.2%
10,CC(C)(CNC(=O)Cc1ccc(Cl)cc1Cl)N1CCOCC1,2.65%
11,O=C(O)c1cc(S(=O)(=O)NC2CCCc3ccccc32)ccc1O (centres undefined),16.7%
12,N#Cc1ccccc1S(=O)(=O)N1CCN(C(=O)c2cc(-c3ccccc3)nn2-c2ccccc2)CC1,15.4%
13,O=C(CN1CCN(c2ccccc2)CC1)Nc1ccc(F)cc1,2.65%
14,Cc1cccc(OC(=O)c2sc3ncn(C)c(=O)c3c2C)c1,67.1% (active)
15,CCS(=O)(=O)n1nc(-c2ccccc2)nc1SCc1ccccc1,115% (active)
16,CC(Sc1nnnn1C1CCCCC1)C(=O)O (centres undefined),3.3%
17,CCCCOC(=O)c1[nH]c(C)c(C(=O)OC)c1C,94.4% (active)
18,O=S(=O)(NC1CC1)c1ccc(F)c(F)c1,20.3%
19,O=C(O)/C=C/C(=O)Nc1ccc(F)cc1F,-11.9%
20,Cc1ccc(NC(=O)c2ccc(Oc3ncccn3)cc2)cc1,54.9% (active)

row,Structure (SMILES),inhibition
1,COc1ccc(-c2ccnc(SCC(=O)N3CCOCC3)n2)cc1,19.9%
2,C/C(=N\NC(=O)c1cccc([N+](=O)[O-])c1)c1cccnc1,11.6%
3,COc1ccccc1-c1cc(C(=O)NCCCn2ccnc2)no1,24.1%
4,CC(=O)Nc1ccc(N2C(=O)CC(Sc3nccc(C)n3)C2=O)cc1 (centres undefined),-3.46%
5,COc1ccc(CCNS(=O)(=O)c2cc3c(cc2C)NC(=O)CO3)cc1OC,14.5%
6,CCCc1cc(=O)[nH]c(SCC(=O)N2C(C)CCCC2C)n1 (centres undefined),1.9%
7,Cc1cccc(NC(=O)COc2ccccc2C)n1,99.9% (active)
8,O=C(/C=C/c1ccc(N2CCOCC2)cc1)c1ccccc1,68% (active)
9,Cc1c(OC(C)C(=O)NCC2CCC(C(=O)O)CC2)ccc2c1oc(=O)c1ccccc12 (centres undefined),-3.63%
10,COc1cccc(/C=C2\C=C(c3ccc(C)cc3)OC2=O)c1OC(C)=O,11.6%
11,Cc1c(Cl)cccc1NC(=O)CCC(=O)N/N=C/c1ccco1,4.7%
12,Cc1ccc(CNC(=O)C(=O)c2cn(CC(=O)N3CCCC3)c3ccccc23)cc1,35.1% (active)
13,O=C(Cn1cc(C(=O)C2CC2)c2ccccc21)Nc1ccccc1Cl,-2.68%
14,Cc1ccc(NC(=S)NCCc2ccc(Cl)cc2)c(C)c1,13.6%
15,CC(C)c1nc(-c2ccccn2)no1,46.2% (active)
16,Cc1ccc(S(=O)(=O)NCCSC(C)(C)C)cc1,-15.2%
17,O=C(NCCN1CCOC1=O)C1CCC(=O)N(CCc2ccc(Cl)cc2)C1 (centres undefined),-3.56%
18,N#Cc1ccc(/C=C2\CCn3c2nc2cc(C(=O)O)ccc2c3=O)cc1,-9.62%
19,CC(C)C(C)NC(=O)COc1nc2ccccc2nc1N(C)C1CCCCC1 (centres undefined),-16.3%
20,Cc1ccc(-n2cc(CN(C)Cc3nccn3C)c(-c3cccc(C)c3)n2)cc1,-6.37%

row,Structure (SMILES),inhibition
1,COc1ccc(C(=O)CCC(=O)Nc2ccc(Cl)cc2)cc1,-6.22%
2,Cc1ccccc1N1CCN(CC(=O)NCc2ccc(Cl)cc2)CC1,-5.06%
3,Nc1nc(CC(=O)CSc2ccc(Cl)cc2)nc(Nc2ccc(F)cc2)n1,-6.2%
4,Cc1c(Cl)cccc1NC(=O)NCCCN1CCCC1=O,29.4%
5,CCCCC(c1nnnn1CS(=O)(=O)c1ccc(C)cc1)N1CCC(C(N)=O)CC1 (centres undefined),-8.35%
6,Cc1ccc(/C=N/NC(=O)CNC(=O)COc2ccccc2)o1,-15.5%
7,COc1ccc(C(=O)N2CCCCC2C(=O)Nc2ccc(-n3nc(C)cc3C)cc2)o1 (centres undefined),-7.96%
8,COCCNc1ncnc2c1nc1n2CCCC1,-7.74%
9,CCc1ccc(-c2nnn(Cc3nc4ccccc4s3)n2)cc1,81% (active)
10,O=C(c1ccccc1)N1CCN(C(=O)c2cc3nc(-c4ccccc4)cc(C(F)(F)F)n3n2)CC1,3.38%
11,Cc1nn(-c2ccccc2)c(-n2cccc2)c1C(=O)O,-10.5%
12,Cc1cc(=O)n2[nH]c(-c3sccc3-n3c(C)ccc3C)cc2n1,34.4%
13,CSc1ncccc1C(=O)NC1CCCCCC1,27.5%
14,O=C(Nc1ccc(-c2csc(Nc3cccc(C(F)(F)F)c3)n2)cc1)c1cccc(C(F)(F)F)c1,-5.94%
15,Cc1cc(Cl)c2oc(C(=O)N3CCC(O)(c4ccccc4)CC3)c(C)c2c1,18.3%
16,CC(C(=O)NC1CCS(=O)(=O)C1)N1C(=O)/C(=C/c2ccc(Cl)cc2)SC1=S (centres undefined),-2.44%
17,Cc1ccc(CN2CCNC(=O)C2CC(=O)NCc2csc(C(C)C)n2)cc1 (centres undefined),-6.42%
18,COC(=O)c1sccc1NS(=O)(=O)c1ccc(F)cc1F,11.9%
19,CC(=O)Oc1cc2c(C(=O)NCCN3CCOCC3)c(C)oc2c2ccccc12,44.7% (active)
